In the library only some 2.2% were active in any assay of this set; here they are far more common.
CHRM1 PAM – potentiates human M1 receptor response to acetylcholine; 360,000 compounds, 0.088% hits; P11229; CHO-K1 hM1, Fluo-8 calcium fluorescence, ACh EC20; 0% = ACh EC20, 100% = maximal ACh; AID 588819; activation, % at 3 µM; in the data active = activation above about 19%, passing the limit was not always enough
M1 antag – human CHRM1 antagonism; P11229; CHO-K1 hM1, Fluo-8 calcium fluorescence, ACh EC80 antagonist; inhibition, % at 3 µM; 360,000 compounds, 1.3% hits; AID 588852;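 active = percent inhibition above its own plate's cutoff, namely the mean of that plate's compound wells plus 3 SD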;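 note: peak over basal fluorescence ratio during 140 s after agonist addition; 0% = ACh EC80 plus DMSO and 100% = DMSO alone without agonist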
M4 antag – antagonists of human muscarinic M4 receptor (CHRM4); CHO-hM4 cells, ACh EC80, Fluo-8 calcium fluorescence; P08173; inhibition, % at 3 µM; 360,000 compounds, 0.73% hits;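 active = inhibition above its plate's cutoff, the mean inhibition of sample wells plus 3 SD, cut at about 27% in these data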;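 note: 0% = acetylcholine EC80 with DMSO and 100% = DMSO without agonist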
Target sequence (P08173 whole entry, looked up): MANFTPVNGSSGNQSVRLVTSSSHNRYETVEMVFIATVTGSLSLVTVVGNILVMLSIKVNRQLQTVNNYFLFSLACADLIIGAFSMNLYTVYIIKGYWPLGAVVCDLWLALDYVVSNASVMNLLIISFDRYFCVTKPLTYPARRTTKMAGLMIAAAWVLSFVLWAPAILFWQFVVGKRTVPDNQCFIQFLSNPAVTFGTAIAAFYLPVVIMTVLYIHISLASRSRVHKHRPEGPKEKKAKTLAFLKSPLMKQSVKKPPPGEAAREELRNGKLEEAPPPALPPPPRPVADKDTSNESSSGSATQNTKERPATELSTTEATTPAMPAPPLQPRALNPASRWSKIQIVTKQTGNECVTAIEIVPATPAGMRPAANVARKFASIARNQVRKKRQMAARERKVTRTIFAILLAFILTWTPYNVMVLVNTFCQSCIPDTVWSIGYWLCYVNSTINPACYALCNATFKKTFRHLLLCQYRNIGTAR
M4 PAM – CHRM4 positive allosteric modulation; P08173; CHO-K1 hM4/Gqi5, Fluo-8 calcium fluorescence, ACh EC20; 0% = ACh EC20, 100% = maximal ACh; activation, % at 3 µM; 360,000 compounds, 0.4% hits;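 active = activation above its plate's cutoff, the mean activation of sample wells plus 3 SD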
M4 ag – agonists of human muscarinic M4 receptor (CHRM4) | 360,000 compounds, 0.14% hits | P08173 | AID 624127 | CHO-K1 hM4/Gqi5, Fluo-8 calcium fluorescence; vehicle 0%, full acetylcholine response 100% | activation, % at 3 µM;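 active = activation above the run mean over all test wells plus 3 SD, cut at about 32% in these data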;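 note: peak over basal fluorescence ratio per well then scaled between controls; 0% = DMSO wells and 100% = acetylcholine at EC100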
M1 ag – activates human CHRM1 receptor. activation, % at 3 µM. 360,000 compounds, 0.33% hits. CHO-K1 hM1, Fluo-8 calcium fluorescence, agonist mode; 0% DMSO, 100% acetylcholine EC100;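 active = activation above the run's mean compound activation plus 3 SD, cut at about 16% in these data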;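 note: peak over basal fluorescence ratio within a 140 s kinetic read after compound addition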
An asterisk follows results filed as active.

SMILES	CHRM1 PAM	M1 antag	M4 antag	M4 PAM	M4 ag	M1 ag
Cc1ccc(O)c(NC(=S)NC(=O)Cc2ccc(Cl)cc2)c1	-26	97*	100*	-18	140*	79*
O=C(COc1ccccc1)NC(=S)Nc1cccc2cc(O)ccc12	10	-4	3	1	11	19*
CC(C)[C@@H]1CC[C@@H](C)C[C@H]1OC(=O)C[n+]1cc(-c2ccc(Cl)cc2)n2c1CCCCC2	-23	94*	42*	-51	1	-4
CN(C)c1ccc(CC(=O)N2CCCC(c3cc(C(=O)Nc4ccc(F)c(Cl)c4)no3)C2)cc1 (configuration not stated)	-16	23	28*	-13	16	-2
COc1ccc([C@H]2CC(=O)C=C(c3ccc(F)cc3OCc3ccccc3)C2)cc1OC	-15	50*	5	-4	14	-1
COc1cc(OC)c(S(=O)(=O)NCc2cccnc2)cc1NC(C)=O	4	14	2	-3	0	-1
CC(=O)Oc1ccc(C(=O)c2ccccc2)c(OC(C)=O)c1	9	-5	7	-3	0	-6
COc1cccc(C2=NOC(C(=O)N3CCOCC3)C2)c1 (configuration not stated)	6	-3	9	29*	1	-2
COc1cc(-c2nc3ccccn3c2NCc2ccccc2)ccc1SC1CCCCC1	-5	9	27*	-6	6	-6
O=S(=O)(c1ccccc1)N1N=C(c2cccs2)CC1c1ccc(Br)cc1 (configuration not stated)	4	-24	-8	21*	0	-2
COc1cc(/C=C2\SC(=S)N(NC(=O)c3ccc(O)cc3)C2=O)ccc1O	-13	35	27*	-23	94*	37*
N#CC1(CCCN2CCCCC2)c2ccccc2CCc2ccccc21	-25	68*	26*	-68	9	-5
O=C(NCCN1CCCCC1)/C(=C/c1ccco1)NC(=O)c1ccccc1	31*	-28	-19	6	0	-2
O=C(CCN1C(=O)/C(=C/c2ccccc2F)SC1=S)NCCc1ccc(O)cc1	-12	32*	3	-5	17	3
O=C(CSc1nc(=O)n(CCCN2CCOCC2)c2c1CCCC2)Nc1cccc(F)c1	-14	30*	-6	-3	1	-8
CC(C)(C#CC(O)(c1ccccc1)c1ccccc1)N1CCCC1	-23	99*	79*	-26	0	-5
CC(C)CC(=O)N1CCC(N(CCc2ccccc2)Cc2ccccc2)CC1	-27	57*	6	-14	-1	-8
COc1ccc(CCC(=O)Nc2ccc(Cl)c(S(=O)(=O)N3CCCC3)c2)cc1	3	5	8	-20	12	4
CC1(C)O[C@@H]2[C@H](O1)[C@@H](COS(=O)(=O)O)O[C@H]2n1cc(Br)c(=O)[nH]c1=O	3	3	-2	25*	3	-1
NNC(=O)CNC(c1ccccc1)c1cc(Br)ccc1N (configuration not stated)	25	-4	-6	-18	0	1
CCCc1cc(CNC(=O)C2CCC(=O)N(CCc3cccc(F)c3)C2)on1 (configuration not stated)	4	-5	-5	0	1	-5
COc1ccc(OC(=O)N(C)C[C@@H]2OCc3cn(nn3)CCCC(=O)N([C@@H](C)CO)C[C@H]2C)cc1	3	-15	-5	4	1	-6
COc1ccc(NC(=O)Cc2cccs2)cc1S(=O)(=O)N1CCCCC1	-3	-8	-10	-5	8	3
CN1CCN(c2ccccc2NC(=O)c2ccc(-c3ccccc3)cc2)CC1	-4	-37	1	-8	9	-2
COc1ccc(NS(=O)(=O)c2cc(N)ccc2N2CCCC2)cc1	14	-18	5	-1	0	-1
SMILES	CHRM1 PAM	M1 antag	M4 antag	M4 PAM	M4 ag	M1 ag
O=C(NNC(=S)NCC1CCCO1)c1ccc(S(=O)(=O)N2CCOCC2)cc1 (configuration not stated)	7	-14	-2	-2	1	-5
CCC1CCCCN1S(=O)(=O)c1ccc(S(=O)(=O)N(Cc2ccccn2)CC2CCCO2)cc1 (configuration not stated)	-17	9	6	-16	6	-12
CCN(c1ccc(NC(=O)COC(=O)c2ccc(S(=O)(=O)N3CCCC3)cc2)cc1)C(C)C	-25	68*	9	-6	4	-6
O=C(O)CN=C(NS(=O)(=O)c1ccccc1)c1ccccc1	6	-1	9	3	1	1
NCCc1nnc(SCc2ccc(F)cc2)o1	8	1	-2	1	0	-5
COc1ccc(C(CNC(=O)C(C)Oc2ccc(Br)cc2)N2CCOCC2)cc1 (configuration not stated)	8	-4	9	-2	0	-6
CC(C)C[C@H]1CN=C(Nc2ccccc2)N1CCc1cccc(F)c1	-39	57*	62*	-21	126*	63*
O=C(N1CCc2[nH]c3ccccc3c2C1)C(F)(F)F	-12	8	8	2	0	46*
CCn1ccnc1CN(C)C(=O)c1ccc(OC2CCN(CCc3ccccc3)CC2)cc1	-13	31	43*	-12	1	-6
NC(c1ccccc1)c1csc(Nc2ccc(S(N)(=O)=O)cc2)n1 (configuration not stated)	9	-17	1	1	1	-2
O=c1[nH]c2ccccc2n1CCCN1CCCCC1	-15	10	-5	-8	1	21*
CC(OC(=O)c1c2c(nc3ccccc13)/C(=C\c1ccc3c(c1)OCO3)CCC2)C(=O)Nc1ccc(S(N)(=O)=O)cc1 (configuration not stated)	1	-3	8	-4	5	-3
O=C(N/N=C/c1ccc(F)cc1)c1ccc(OCc2ccccc2)cc1	0	-3	12	-3	1	0
COc1ccc(NC2c3ccccc3C(=O)N2c2ccccn2)cc1Cl (configuration not stated)	7	-7	79*	-15	1	-4
CC(CNC(=O)CCCn1ncn2c(cc3occc32)c1=O)c1ccccc1 (configuration not stated)	10	-10	-5	16*	2	-2
COc1ccc(/C=C/CN2CCC(Oc3ccc(C(=O)N4CCCCC4)cc3)CC2)cc1	-20	44*	31*	-15	4	-5
CCC1(C)Cc2c(sc3nc(NC)n(C)c(=O)c23)CO1 (configuration not stated)	1	2	7	-1	10	-2
O=C(CCCn1c(=S)[nH]c2cc3c(cc2c1=O)OCO3)N1CCN(c2ccccc2)CC1	4	-8	-5	4	1	-4
O=C(O)C1(Nc2ccccc2)CCCC1	-5	12	2	0	0	-1
